Experimental data: PubChem BioAssay AID2289 (National Center for Advancing Translational Sciences (NCATS), 2010)
The campaign covered roughly 340,000 compounds. About 3,300 (0.97%) were called active. Another 9% or so got no clear call; they are omitted. Calls come from the whole dose curve; as a rule, active = well fitted inhibition curve with a large enough effect; inconclusive = small, poorly fitted or top-dose-only effect, or effect the other way; inactive = flat fitted curve, though single readings scatter. Some of the results follow.

assay: qHTS Assay for Modulators of miRNAs and/or Inhibitors of miR-21; conditions: HeLa miR-21-FLuc reporter, luciferase luminescence, 48 h; actives lower the signal; note: nearly all actives have a fitted effect of over 55% in size
How it was run: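 Luminescence from a firefly luciferase reporter carrying a miR-21 binding site downstream, stably expressed under a CMV promoter in HeLa cells that make miR-21 endogenously, reports miRNA modulation after 48 h compound exposure up to approximately 40uM final.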
Potency is the fitted concentration of half-maximal effect.

Potency, active:
CCCCNC(=O)N(C)c1nc2ccccc2s1 8.26 µM
O=C1NC(c2ccccc2Cl)=N/C1=C/c1ccco1 10.4 µM
Brc1ccc(/C=N/Nc2ccc3ccccc3n2)cc1 2.61 µM
CCC(C)NC(=O)Cn1c(COc2ccc(Cl)cc2Cl)nc2ccccc21 (stereo not drawn) 8.26 µM
Cc1cc(NC(=S)Nc2ccc(C)c(Cl)c2)n[nH]1 7.36 µM
Nc1ccc2oc3ccc(N)cc3c(=O)c2c1 3.69 µM
COc1ccc(C(C#N)N2N=C(c3ccccc3)CC2c2ccccc2)cc1OC (stereo not drawn) 10.4 µM
O=C(CN1c2ccc(Br)cc2-c2ccccc2S1(=O)=O)N1CCCCC1 7.36 µM
CN(c1ccccc1)c1nc2ccsc2c(=O)s1 12.6 µM
O=C(c1ccc(F)cc1)N1CCC(n2nnc3ccccc32)CC1 5.85 µM
O=C(Nc1ncccc1Cl)C1COc2ccccc2O1 (stereo not drawn) 4.65 µM
CCSc1nc2c(cnn2-c2ccccc2)c(=O)n1N 2.33 µM
Cc1ccc(/C(N)=N/OC(=O)c2ccc(Cl)cc2Cl)cc1 1.04 µM
O=C(NC(=S)Nc1cnc2ccccc2c1)c1ccccc1 0.585 µM
CC1CCCN(c2ccc(C(=O)NCc3cccs3)cn2)C1 (stereo not drawn) 6.56 µM
Fc1cccc(NCc2ccccc2-c2nnc(-c3ccccc3Cl)o2)c1 1.04 µM
COc1ccc(/C(C)=N/NC(=O)c2ccccc2N)cc1 18.5 µM
Cc1nnc(SCc2nc3ccccc3s2)n1-c1ccccc1 16.5 µM
Cc1nn(-c2ccccc2)c(Cl)c1/C=N/NC(N)=O 16.5 µM
COc1ccc(-c2nnc(SCC(=O)Nc3cccc(F)c3)s2)cc1 13.1 µM
CC(=O)Nc1cc(C(=O)OCC(=O)c2ccc(C)cc2)ccc1C 10.4 µM
Cc1cccc2sc(NC(=O)C3CCCO3)nc12 (stereo not drawn) 13.1 µM
COc1nccnc1NS(=O)(=O)c1ccc(NCc2cc(Br)ccc2O)cc1 18.5 µM
CSc1ccc(CNC(=O)c2ccc(NC(=O)c3nsc4ccccc34)cc2)cc1 0.585 µM
CN1CCN(/N=C/c2ccc(Br)cc2)CC1 14.7 µM
Cc1ccc(/C=N/Nc2ncc(Cl)cc2Cl)s1 3.69 µM
COc1cccc(-c2nc(=S)c3c(o2)CCCC3)c1 1.85 µM
CCc1ccc(-n2nnc(-c3nc(-c4cccs4)no3)c2N)cc1 1.17 µM
O=C(Nc1nnc(S(=O)(=O)N2CCCC2)s1)c1ccc(F)cc1 3.69 µM
COc1cc(SC)ccc1C(=O)Nc1ccc(C)cc1C 1.85 µM
O=C(Nc1ccccc1)c1ccc(-c2ccccc2C(F)(F)F)o1 13.1 µM
Cc1ccc2cc(NC(=O)Cc3ccccc3)ccc2n1 2.07 µM
O=c1cccccc1NN=C1CCCCCC1 3.29 µM
CCOc1ccc(CNC(=O)c2ccc(NC(=O)c3nsc4ccccc34)cc2)cc1 1.85 µM
Cc1cc(OCc2cc(C(=O)N3CCCCCC3)no2)cc(C)c1Cl 5.85 µM
C#CC(C)(C)NC(=O)c1ccc(-c2ccccc2F)cc1 5.85 µM
Clc1ccc(-c2csc(N3CCOCC3)n2)cc1 3.29 µM
O=C(NCc1ccccc1)c1cccc(COc2cc(Cl)ccc2Cl)c1 7.36 µM
CNC(=O)c1ccc(-c2nc(-c3ccccc3)cs2)cc1 3.29 µM
COc1ccc(NC(=O)CCSc2ccc(F)cc2)cc1 7.36 µM
Cc1cc(C)c(C#N)c(SCc2cn3ccccc3n2)n1 18.5 µM
COc1cccc(/C=N/Nc2nc3ccccc3[nH]2)c1OC 2.93 µM
CCCCn1cnc2sc(-c3ccccc3)cc2c1=O 1.31 µM
COc1ccc(C(=O)Cc2ccc(F)cc2)c(OC)c1 13.1 µM
CCN(CC)CCCNC(=S)Nc1ccc(Br)cc1 2.93 µM
Cc1nccc(-c2cc(-c3ccc(Cl)cc3Cl)no2)n1 2.33 µM
Cc1ccc(Nc2nc(N)c([N+](=O)[O-])c(NCCO)n2)cc1C 13.1 µM
Cc1ccc2cc(CCNC(=O)c3cccs3)c(=O)[nH]c2c1 4.14 µM
Cc1cc(N/N=C/c2ccccc2Br)nc2ccccc12 13.1 µM
CSc1ccccc1OCc1cc(C(=O)N(C)Cc2nonc2C)no1 8.26 µM
CC(=O)c1ccc(NC(=O)c2cc(Cl)sc2Cl)cc1 1.47 µM
Nc1c(C(=O)N/N=C/c2cccnc2)cnn1-c1ccccc1 16.5 µM
O=C(Nc1ccc2c(c1)CCC2)c1ccc(Br)s1 0.261 µM
CCn1c(SCc2nc3ccccc3s2)nnc1-c1ccccc1 16.5 µM
O/N=C/c1ccnc(SCc2ccccc2)n1 10.4 µM
O=C(CCc1ccccc1)Nc1cc2c(cc1Cl)OCCO2 2.61 µM
CCC(=O)Nc1ccc2c(c1)ncn2-c1ccc(OC)cc1 16.5 µM
COc1ccc(-c2cc3ccc(OCC(C)=O)cc3oc2=O)cc1 0.656 µM
COc1ccc(-n2cnc3cc(NCc4ccco4)ccc32)cc1 14.7 µM
Clc1ccc(OCCSc2ncccn2)cc1 3.69 µM
COc1ccccc1-c1ccc(NC2CCCC2)nn1 13.1 µM
O=C(COc1ccccc1[N+](=O)[O-])Nc1ccc2c(c1)OCO2 3.29 µM
Cc1c(/C(O)=C2/C(=O)C(=O)N(Cc3cccnc3)C2c2cccs2)cnn1-c1ccccc1 (stereo not drawn) 5.21 µM
O=C(O)c1cc(N/N=C/c2cccs2)ccc1Cl 1.85 µM
CN(C)C(=O)c1ccc(-c2cc(C(F)(F)F)nn2C)s1 6.56 µM
C(=C\c1nc(-c2ccccc2)no1)/c1ccccc1 1.04 µM
COc1ccc(C(=O)Nc2nnc(S(=O)(=O)N3CCC(C)CC3)s2)cc1OC 0.464 µM
CCOC(=O)c1cc(-c2ccccc2)sc1N 18.5 µM
Cc1ccc(-c2nnc(NC(=O)c3ccco3)s2)cc1 1.47 µM
COc1ccc(-c2c(C)nc3c(-c4ccsc4)cnn3c2N)cc1 0.414 µM
O=C(O)c1ccc(-c2nc(-c3ccc(Cl)cc3)cs2)cc1 0.414 µM
c1ccc(CCSc2nccn2-c2ccccc2)cc1 1.85 µM
CN(C)S(=O)(=O)Oc1cccc(C(=O)Nc2ccccc2Cl)c1 8.26 µM
